What all share (assay): DAPPL (digital affinity profiling via proximity ligation, sequencing); 10 mM Tris-HCl pH 7.5, 50 mM NaCl, 1 mM DTT, 4% glycerol, room temperature, 30 min; GST-TFs on glutathione beads, 16-mer random dsDNA library, 0.1% formaldehyde crosslink after washing; high values mean tight binding
One experiment addresses T1, FEV (Homo sapiens, UniProt Q99581 1-238).
T1 sequence: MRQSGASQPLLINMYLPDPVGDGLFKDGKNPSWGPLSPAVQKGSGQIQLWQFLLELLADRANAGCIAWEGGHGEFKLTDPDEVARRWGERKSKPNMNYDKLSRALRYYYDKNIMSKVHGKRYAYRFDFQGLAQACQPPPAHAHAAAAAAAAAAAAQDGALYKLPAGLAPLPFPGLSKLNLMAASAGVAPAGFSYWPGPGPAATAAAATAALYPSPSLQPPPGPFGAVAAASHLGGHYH
As to conditions: protein: recombinant; tags: N-terminal GST; dsDNA, one strand shown. The essentials: (§1)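 Pools were built from human transcription factors expressed in yeast as GST fusions, captured on glutathione beads and DNA-barcoded, along with a tag-only sample. Incubation with 200 nmole of a 16-mer random double-stranded DNA library lasted 30 min at room temperature in Tris/NaCl/DTT/glycerol buffer, and was followed by washing, 0.1% formaldehyde crosslinking, proximity ligation, PCR amplification and Illumina NextSeq500 sequencing. Binding signal is the quotient of each hexamer's read frequency for a factor and its frequency for the tag-only sample.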

A further experiment deals with ETV5 (Homo sapiens, UniProt P41161 1-510). The note with it: protein: recombinant; tags: N-terminal GST; dsDNA, one strand shown. The essentials:
as §1

A further experiment concerns the target HSF1 (Homo sapiens, UniProt Q00613 1-529). As to conditions: protein: recombinant; tags: N-terminal GST; chain copies: 3; dsDNA, one strand shown. In short, it runs like this: as §1
Another experiment has as its target T2, SPIC (Homo sapiens, UniProt Q8N5J4 1-248).
T2 sequence: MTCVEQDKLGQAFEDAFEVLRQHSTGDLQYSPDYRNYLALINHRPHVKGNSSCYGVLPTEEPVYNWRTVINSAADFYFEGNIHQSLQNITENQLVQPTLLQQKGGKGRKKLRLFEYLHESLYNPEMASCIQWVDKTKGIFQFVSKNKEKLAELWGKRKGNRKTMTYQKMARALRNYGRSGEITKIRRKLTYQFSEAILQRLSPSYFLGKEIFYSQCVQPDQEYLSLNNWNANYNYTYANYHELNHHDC
The note with it: protein: recombinant; tags: N-terminal GST; dsDNA, one strand shown. In short, it runs like this:
as §1

For the next experiment, the target named is ELF4 (Homo sapiens, UniProt Q99607 1-663). The note with it: protein: recombinant; tags: N-terminal GST; dsDNA, one strand shown. The essentials:
as §1

The target of another experiment is T3, ELK4 (Homo sapiens, UniProt P28324-2 1-405).
T3 sequence: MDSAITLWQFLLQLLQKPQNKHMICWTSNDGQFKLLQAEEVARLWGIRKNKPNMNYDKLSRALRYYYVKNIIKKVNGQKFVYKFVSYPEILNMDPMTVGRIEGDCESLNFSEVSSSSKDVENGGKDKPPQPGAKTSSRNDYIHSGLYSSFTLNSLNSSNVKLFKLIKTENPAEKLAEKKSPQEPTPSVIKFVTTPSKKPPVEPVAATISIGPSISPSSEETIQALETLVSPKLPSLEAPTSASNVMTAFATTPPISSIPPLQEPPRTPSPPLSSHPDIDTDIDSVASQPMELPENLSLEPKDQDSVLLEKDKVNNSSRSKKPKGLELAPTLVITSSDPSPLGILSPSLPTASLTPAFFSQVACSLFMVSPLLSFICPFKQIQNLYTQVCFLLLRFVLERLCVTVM
As to conditions: protein: recombinant; tags: N-terminal GST; dsDNA, one strand shown. In short, it runs like this: as §1

For a further experiment, the target named is T4, ETV2 (Homo sapiens, UniProt O00321 1-342).
T4 sequence: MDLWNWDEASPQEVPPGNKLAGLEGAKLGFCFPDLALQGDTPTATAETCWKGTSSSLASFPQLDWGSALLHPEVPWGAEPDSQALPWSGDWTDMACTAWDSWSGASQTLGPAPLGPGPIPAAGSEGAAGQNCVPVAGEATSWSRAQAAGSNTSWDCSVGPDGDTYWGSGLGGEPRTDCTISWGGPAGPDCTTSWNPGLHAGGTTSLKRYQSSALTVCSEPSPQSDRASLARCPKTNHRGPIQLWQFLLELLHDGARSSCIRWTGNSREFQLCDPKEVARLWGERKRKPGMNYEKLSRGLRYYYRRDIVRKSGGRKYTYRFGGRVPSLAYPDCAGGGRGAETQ
The note with it: protein: recombinant; tags: N-terminal GST; dsDNA, one strand shown. The essentials: as §1

A further experiment deals with T5, ELF3 (Homo sapiens, UniProt P78545 1-371).
T5 sequence: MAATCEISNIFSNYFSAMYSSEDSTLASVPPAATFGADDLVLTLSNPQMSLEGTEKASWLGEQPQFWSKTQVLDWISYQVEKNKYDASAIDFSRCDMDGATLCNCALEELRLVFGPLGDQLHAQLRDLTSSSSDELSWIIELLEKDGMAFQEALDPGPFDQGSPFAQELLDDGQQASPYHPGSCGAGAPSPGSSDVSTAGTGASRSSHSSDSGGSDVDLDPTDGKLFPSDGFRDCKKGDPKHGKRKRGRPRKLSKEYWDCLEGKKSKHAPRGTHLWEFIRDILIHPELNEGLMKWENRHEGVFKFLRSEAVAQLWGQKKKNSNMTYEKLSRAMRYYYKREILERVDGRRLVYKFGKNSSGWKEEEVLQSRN
As to conditions: protein: recombinant; tags: N-terminal GST; dsDNA, one strand shown. In short, it runs like this:
as §1

In the next experiment the target is CRX (Homo sapiens, UniProt O43186 1-299). The note with it: protein: recombinant; tags: N-terminal GST; dsDNA, one strand shown. The essentials: as §1
Chain of CRX (O43186 whole entry): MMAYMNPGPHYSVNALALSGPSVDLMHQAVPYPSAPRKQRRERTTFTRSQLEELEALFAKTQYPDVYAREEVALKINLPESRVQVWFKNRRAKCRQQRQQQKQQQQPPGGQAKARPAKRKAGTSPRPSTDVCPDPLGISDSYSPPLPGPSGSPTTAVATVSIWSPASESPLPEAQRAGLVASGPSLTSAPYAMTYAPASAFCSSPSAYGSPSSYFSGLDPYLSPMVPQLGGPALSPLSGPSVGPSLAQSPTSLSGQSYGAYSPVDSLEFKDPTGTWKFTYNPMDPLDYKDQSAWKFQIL
The target of the next experiment is ETV1 (Homo sapiens, UniProt P50549 1-477). As to conditions: protein: recombinant; tags: N-terminal GST; dsDNA, one strand shown. In short, it runs like this: as §1
Chain of ETV1 (P50549 whole entry): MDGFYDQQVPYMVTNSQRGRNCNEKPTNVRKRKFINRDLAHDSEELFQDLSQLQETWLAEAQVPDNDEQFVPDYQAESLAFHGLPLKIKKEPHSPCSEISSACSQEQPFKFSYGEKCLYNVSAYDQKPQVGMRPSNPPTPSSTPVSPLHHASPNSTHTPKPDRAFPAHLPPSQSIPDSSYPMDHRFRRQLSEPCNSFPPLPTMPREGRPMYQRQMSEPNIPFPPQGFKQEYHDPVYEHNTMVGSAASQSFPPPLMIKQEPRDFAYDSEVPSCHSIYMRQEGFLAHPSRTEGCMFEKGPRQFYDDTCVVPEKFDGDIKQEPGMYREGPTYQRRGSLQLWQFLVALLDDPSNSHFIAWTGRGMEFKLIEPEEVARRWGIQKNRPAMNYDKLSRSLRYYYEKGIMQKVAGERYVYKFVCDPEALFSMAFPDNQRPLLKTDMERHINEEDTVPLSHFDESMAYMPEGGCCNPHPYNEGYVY
A further experiment has as its target T6, ERF (Homo sapiens, UniProt P50548 1-548).
T6 sequence: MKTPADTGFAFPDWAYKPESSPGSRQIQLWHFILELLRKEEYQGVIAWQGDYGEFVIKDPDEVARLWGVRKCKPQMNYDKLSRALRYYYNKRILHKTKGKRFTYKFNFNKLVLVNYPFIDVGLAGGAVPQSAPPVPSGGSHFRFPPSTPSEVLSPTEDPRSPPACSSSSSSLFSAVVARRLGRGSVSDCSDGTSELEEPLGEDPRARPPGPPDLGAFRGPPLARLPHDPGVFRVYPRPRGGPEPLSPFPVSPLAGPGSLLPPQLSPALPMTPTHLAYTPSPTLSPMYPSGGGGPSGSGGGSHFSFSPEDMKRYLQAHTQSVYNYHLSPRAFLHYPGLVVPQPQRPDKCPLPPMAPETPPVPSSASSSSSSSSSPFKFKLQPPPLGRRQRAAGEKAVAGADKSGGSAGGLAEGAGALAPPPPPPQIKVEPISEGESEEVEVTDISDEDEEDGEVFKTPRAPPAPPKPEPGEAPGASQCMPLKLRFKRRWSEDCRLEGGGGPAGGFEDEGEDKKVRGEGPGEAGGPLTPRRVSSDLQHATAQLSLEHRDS
As to conditions: protein: recombinant; tags: N-terminal GST; dsDNA, one strand shown. In short, it runs like this: as §1

The target of another experiment is T7, ETV3L (Homo sapiens, UniProt Q6ZN32 1-361).
T7 sequence: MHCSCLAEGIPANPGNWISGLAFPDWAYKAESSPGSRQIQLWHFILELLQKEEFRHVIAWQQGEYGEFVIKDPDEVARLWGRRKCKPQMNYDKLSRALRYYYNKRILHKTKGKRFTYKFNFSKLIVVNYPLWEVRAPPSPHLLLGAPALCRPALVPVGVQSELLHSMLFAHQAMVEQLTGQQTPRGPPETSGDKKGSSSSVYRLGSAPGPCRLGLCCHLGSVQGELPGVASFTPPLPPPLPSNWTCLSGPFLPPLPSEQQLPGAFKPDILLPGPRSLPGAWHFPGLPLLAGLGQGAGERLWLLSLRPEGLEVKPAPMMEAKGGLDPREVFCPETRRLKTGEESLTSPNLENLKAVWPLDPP
The note with it: protein: recombinant; tags: N-terminal GST; dsDNA, one strand shown. The essentials:
as §1

The target in another experiment is T8, ETS2 (Homo sapiens, UniProt P15036 1-469).
T8 sequence: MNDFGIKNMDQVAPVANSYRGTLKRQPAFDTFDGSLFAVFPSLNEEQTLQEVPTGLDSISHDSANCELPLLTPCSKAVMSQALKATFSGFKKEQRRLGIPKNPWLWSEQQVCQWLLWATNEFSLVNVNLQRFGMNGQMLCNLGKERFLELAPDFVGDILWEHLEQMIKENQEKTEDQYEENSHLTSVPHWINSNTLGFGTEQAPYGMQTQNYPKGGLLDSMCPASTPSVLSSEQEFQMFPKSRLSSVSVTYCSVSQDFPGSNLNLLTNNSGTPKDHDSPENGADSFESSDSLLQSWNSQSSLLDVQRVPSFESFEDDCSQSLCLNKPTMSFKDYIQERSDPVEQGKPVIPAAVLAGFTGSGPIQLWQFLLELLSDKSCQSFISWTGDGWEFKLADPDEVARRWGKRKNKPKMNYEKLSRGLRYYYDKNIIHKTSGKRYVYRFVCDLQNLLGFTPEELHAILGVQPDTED
The note with it: protein: recombinant; tags: N-terminal GST; dsDNA, one strand shown. The essentials:
as §1

The next experiment has as its target T9, SPDEF (Homo sapiens, UniProt O95238 1-335).
T9 sequence: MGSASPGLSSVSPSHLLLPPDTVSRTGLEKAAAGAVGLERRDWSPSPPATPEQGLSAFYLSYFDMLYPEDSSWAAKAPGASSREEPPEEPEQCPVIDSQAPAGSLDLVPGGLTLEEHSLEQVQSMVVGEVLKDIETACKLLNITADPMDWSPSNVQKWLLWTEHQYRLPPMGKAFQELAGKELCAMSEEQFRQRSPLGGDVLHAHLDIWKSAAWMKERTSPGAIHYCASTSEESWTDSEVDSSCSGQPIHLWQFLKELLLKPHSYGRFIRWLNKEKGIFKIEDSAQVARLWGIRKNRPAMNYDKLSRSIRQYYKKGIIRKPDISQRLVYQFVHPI
The note with it: protein: recombinant; tags: N-terminal GST; dsDNA, one strand shown. In short, it runs like this: as §1

The next experiment concerns the target T10, ETV7 (Homo sapiens, UniProt Q9Y603 1-341).
T10 sequence: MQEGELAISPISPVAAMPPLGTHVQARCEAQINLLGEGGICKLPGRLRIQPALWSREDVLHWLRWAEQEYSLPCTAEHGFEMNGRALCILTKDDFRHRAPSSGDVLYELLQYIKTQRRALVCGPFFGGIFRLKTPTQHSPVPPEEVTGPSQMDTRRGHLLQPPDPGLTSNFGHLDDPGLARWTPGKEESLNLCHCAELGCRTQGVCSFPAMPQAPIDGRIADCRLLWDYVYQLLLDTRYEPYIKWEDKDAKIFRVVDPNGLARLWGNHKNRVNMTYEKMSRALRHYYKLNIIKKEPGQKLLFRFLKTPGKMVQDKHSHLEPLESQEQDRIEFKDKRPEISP
The note with it: protein: recombinant; tags: N-terminal GST; dsDNA, one strand shown. In short, it runs like this:
as §1

A further experiment addresses T11, ELF5 (Homo sapiens, UniProt Q9UKW6-2 1-255).
T11 sequence: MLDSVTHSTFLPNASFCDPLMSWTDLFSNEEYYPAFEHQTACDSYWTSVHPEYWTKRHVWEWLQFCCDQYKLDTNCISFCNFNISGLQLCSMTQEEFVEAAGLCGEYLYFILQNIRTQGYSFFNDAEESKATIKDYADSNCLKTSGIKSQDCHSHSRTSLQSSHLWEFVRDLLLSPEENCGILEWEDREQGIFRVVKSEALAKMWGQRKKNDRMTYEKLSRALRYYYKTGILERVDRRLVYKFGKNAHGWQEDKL
The note with it: protein: recombinant; tags: N-terminal GST; dsDNA, one strand shown. The essentials:
as §1

The next experiment addresses T12, ETV3 (Homo sapiens, UniProt P41162-2 1-143).
T12 sequence: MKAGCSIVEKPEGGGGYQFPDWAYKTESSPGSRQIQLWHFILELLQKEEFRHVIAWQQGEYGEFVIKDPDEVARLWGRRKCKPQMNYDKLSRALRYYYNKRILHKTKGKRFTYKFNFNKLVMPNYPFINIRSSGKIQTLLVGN
As to conditions: protein: recombinant; tags: N-terminal GST; dsDNA, one strand shown. In short, it runs like this: as §1

Another experiment addresses ETV6 (Homo sapiens, UniProt P41212 1-452). As to conditions: protein: recombinant; tags: N-terminal GST; dsDNA, one strand shown. In short, it runs like this: as §1

Chain of ETV5 (P41161 whole entry): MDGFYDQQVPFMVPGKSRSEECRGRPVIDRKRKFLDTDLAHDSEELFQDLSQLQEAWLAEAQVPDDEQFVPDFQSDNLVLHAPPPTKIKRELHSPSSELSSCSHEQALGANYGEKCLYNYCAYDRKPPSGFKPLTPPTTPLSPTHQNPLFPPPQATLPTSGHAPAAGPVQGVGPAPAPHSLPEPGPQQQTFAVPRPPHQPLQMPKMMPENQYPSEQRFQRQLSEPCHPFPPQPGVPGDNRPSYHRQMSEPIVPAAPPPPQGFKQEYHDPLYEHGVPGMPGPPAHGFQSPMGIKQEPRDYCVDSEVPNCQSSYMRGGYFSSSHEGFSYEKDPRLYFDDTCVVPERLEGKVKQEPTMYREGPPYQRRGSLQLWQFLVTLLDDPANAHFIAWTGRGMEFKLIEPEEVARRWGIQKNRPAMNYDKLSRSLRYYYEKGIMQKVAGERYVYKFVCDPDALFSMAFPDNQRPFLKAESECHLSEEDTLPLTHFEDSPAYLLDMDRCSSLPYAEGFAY
Chain of ELF4 (Q99607 whole entry): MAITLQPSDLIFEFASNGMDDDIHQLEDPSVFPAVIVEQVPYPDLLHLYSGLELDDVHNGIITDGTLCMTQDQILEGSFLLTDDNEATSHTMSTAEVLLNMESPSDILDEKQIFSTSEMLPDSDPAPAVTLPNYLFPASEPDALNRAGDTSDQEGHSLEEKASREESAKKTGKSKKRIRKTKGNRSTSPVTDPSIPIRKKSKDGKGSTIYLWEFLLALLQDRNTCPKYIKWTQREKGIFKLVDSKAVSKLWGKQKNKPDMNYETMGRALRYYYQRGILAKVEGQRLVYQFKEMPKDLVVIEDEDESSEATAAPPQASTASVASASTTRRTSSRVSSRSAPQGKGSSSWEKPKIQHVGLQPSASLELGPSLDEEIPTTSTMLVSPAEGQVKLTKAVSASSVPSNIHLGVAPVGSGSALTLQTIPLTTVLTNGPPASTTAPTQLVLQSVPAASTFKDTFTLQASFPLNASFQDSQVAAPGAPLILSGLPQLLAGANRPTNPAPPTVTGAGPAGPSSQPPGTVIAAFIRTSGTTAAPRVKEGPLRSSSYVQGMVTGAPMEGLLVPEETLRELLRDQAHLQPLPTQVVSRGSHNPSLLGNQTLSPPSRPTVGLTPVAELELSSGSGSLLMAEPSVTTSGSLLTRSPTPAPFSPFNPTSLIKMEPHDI
Chain of HSF1 (Q00613 whole entry): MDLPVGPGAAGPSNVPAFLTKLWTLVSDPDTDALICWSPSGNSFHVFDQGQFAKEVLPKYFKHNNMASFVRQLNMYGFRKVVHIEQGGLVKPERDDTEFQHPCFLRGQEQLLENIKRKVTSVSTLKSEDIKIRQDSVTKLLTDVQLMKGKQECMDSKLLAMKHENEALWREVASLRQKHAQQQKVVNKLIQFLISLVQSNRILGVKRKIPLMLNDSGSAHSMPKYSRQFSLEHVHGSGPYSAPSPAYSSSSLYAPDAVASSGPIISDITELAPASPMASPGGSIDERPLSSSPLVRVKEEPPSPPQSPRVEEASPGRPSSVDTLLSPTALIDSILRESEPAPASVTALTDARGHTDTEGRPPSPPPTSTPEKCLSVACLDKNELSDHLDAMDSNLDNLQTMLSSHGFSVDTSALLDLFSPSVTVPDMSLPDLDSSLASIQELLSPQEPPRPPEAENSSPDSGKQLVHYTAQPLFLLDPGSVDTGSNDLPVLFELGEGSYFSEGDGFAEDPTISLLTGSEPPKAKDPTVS
Chain of ETV6 (P41212 whole entry): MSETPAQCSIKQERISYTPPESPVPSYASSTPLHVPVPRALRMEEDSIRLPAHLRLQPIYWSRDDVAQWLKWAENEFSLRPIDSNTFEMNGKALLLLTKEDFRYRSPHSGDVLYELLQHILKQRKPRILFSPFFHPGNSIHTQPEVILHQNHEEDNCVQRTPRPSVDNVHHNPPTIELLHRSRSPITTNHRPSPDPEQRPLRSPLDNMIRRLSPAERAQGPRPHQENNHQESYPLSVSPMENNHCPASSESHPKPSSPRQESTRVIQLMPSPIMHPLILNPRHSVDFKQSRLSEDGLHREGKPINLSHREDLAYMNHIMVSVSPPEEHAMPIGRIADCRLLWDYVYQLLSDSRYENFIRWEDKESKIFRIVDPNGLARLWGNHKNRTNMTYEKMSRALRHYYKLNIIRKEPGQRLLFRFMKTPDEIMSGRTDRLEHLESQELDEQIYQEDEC

As to GACCTT, the binding signal with FEV is 1.6 fold enrichment (6-mer frequency, TF over GST control); in the experiment with ETV5 it was 1.55 fold enrichment (6-mer frequency, TF over GST control); in the experiment with HSF1 it was 1.52 fold enrichment (6-mer frequency, TF over GST control); with SPIC it was 1.74 fold enrichment (6-mer frequency, TF over GST control); with ELF4, 1.73 fold enrichment (6-mer frequency, TF over GST control); with ELK4 it was 1.61 fold enrichment (6-mer frequency, TF over GST control). For the same sequence, the binding signal was 1.63 fold enrichment (6-mer frequency, TF over GST control) with ETV2; 1.49 fold enrichment (6-mer frequency, TF over GST control) with ELF3; 1.31 fold enrichment (6-mer frequency, TF over GST control) with CRX; 1.48 fold enrichment (6-mer frequency, TF over GST control) with ETV1; 1.5 fold enrichment (6-mer frequency, TF over GST control) with ERF; 1.64 fold enrichment (6-mer frequency, TF over GST control) with ETV3L. Moreover, the binding signal with ETS2 is 1.49 fold enrichment (6-mer frequency, TF over GST control); in the experiment with SPDEF, 1.66 fold enrichment (6-mer frequency, TF over GST control); with ETV7, 1.41 fold enrichment (6-mer frequency, TF over GST control); with ELF5, 1.62 fold enrichment (6-mer frequency, TF over GST control); with ETV3, 1.5 fold enrichment (6-mer frequency, TF over GST control); with ETV6, 1.5 fold enrichment (6-mer frequency, TF over GST control).

The values are drawn from PMC7862700, “An all-to-all approach to the identification of sequence-specific readers for epigenetic DNA modifications on cytosine”.
